Source: PubChem BioAssay AID743449 (Broad Institute, 2014)
The whole screen tested about 9,900 compounds, of which about 90 (0.9%) were called active. Another 2% or so got no clear call; they are omitted.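 The calls were made as follows: active = mean normalized replicate activity at least 50 and at least half of replicates each reaching 50; inconclusive = only one of the two criteria met; inactive = neither criterion met.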 Many of the other results were omitted from the sample, so actives are more common in it than they were.

Experiment: YAP1 pathway inhibitors via CTGF transcript, primary screen, DLD1 colon cancer cells, RT-qPCR, single point (AID 743449);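 also: 0% = neutral control wells and 100% = dasatinib control wells; higher means stronger suppression of CTGF expression like dasatinib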
Conditions: DLD1 CTGF mRNA qPCR, 24 h; at 12.5 µM; active compounds read high

SMILES | inhibition
Cc1ccc(S(=O)(=O)N[C@H]2C=C[C@H](CC(=O)NCc3ccc(Cl)c(Cl)c3)O[C@@H]2CO)cc1 | -5.24% (inactive)
Cc1ccc(S(=O)(=O)N2C[C@@H](O)COC[C@H]3O[C@@H](CC(=O)NCc4ccc5c(c4)OCO5)CC[C@@H]32)cc1 | 25.4% (inactive)
CCN1Cc2cc(C(=O)Nc3nccs3)nc(-c3cccc(C4=CCCC4)c3)c2[C@H]1CCO | -15.8% (inactive)
COc1ccc(-c2ccc([C@H]3[C@H](CO)N4C(=O)CN(C(=O)C5CC5)C[C@@H]34)cc2)cc1 | 4.63% (inactive)
O=C(NC[C@H]1N[C@H](CO)[C@@H]1c1ccc(-c2cncnc2)cc1)C1CCCCC1 | -7.65% (inactive)
C[C@H]1CN([C@@H](C)CO)C(=O)c2cc(-c3ccncc3)cnc2O[C@@H]1CN(C)C(=O)CN1CCOCC1 | 4.89% (inactive)
CO[C@H]1CN(C)C(=O)c2cc(NC(=O)Nc3ccccc3F)ccc2OC[C@H](C)N(CCC(F)(F)F)C[C@@H]1C | 65.1% (active)
C/C=C/c1ccc([C@@H]2[C@@H](CO)N(CC3CCCC3)C23CN(S(=O)(=O)CC)C3)cc1 | -26.7% (inactive)
Cc1ccc(S(=O)(=O)N2CC[C@@H]3[C@@H](CO)Nc4ccc(-c5cccc(C(=O)N(C)C)c5)cc4[C@@H]32)cc1 | 4.93% (inactive)
CN1C(=O)c2cc(NC(=O)NCc3ccccc3)ccc2OC[C@@H]2O[C@@H](CC(=O)NCC3CCCCC3)CC[C@H]21 | -20.9% (inactive)
COc1ccc(NC(=O)N(C)C[C@H]2Oc3c(NC(=O)CCCCCC(=O)Nc4ccccc4N)cccc3C(=O)N([C@H](C)CO)C[C@@H]2C)cc1 | 51% (active)
COc1ccccc1-c1cccc(-c2nc(C(=O)NCc3ccncc3)cc3c2[C@@H](CCO)N([S@](=O)C(C)(C)C)C3)c1 | 20% (inactive)
O=C(Nc1ccc(C(F)(F)F)cc1)Nc1ccc2c(c1)[C@@H]1C[C@H](CC(=O)N3CCc4ccccc4C3)O[C@H](CO)[C@@H]1O2 | -58% (inactive)
C[C@H]1CC=CC[C@H](c2cccc(Cl)c2)NC(=O)[C@@H](Cc2ccccc2)N(C)C(=O)c2ccccc2O1 (mixture of isomers) | -83.3% (inactive)
COc1ccc(S(=O)(=O)Nc2ccc3c(c2)C(=O)N([C@@H](C)CO)C[C@H](C)[C@@H](CN(C)S(=O)(=O)c2ccc(Cl)cc2)OCCCC[C@@H](C)O3)cc1 | 50.6% (active)
O=C(Nc1ccc(-c2ccccc2)cc1)[C@H]1[C@H](CO)[C@H]2Cn3c(cccc3=O)[C@H]2N1CC1CCOCC1 | 14.4% (inactive)
CCCNC(=O)N1[C@H](C#N)[C@@H](c2ccc(C#Cc3cccc(F)c3)cc2)[C@@H]1CO | 69.7% (active)
CO[C@H](CN(C)S(=O)(=O)c1ccc(C)cc1)[C@@H](C)CN([C@H](C)CO)S(=O)(=O)c1cccc(Cl)c1 | 32.6% (inactive)
COc1cccc(-c2ccc([C@H]3[C@@H](CO)N(C(=O)Cc4ccncc4)[C@H]3C#N)cc2)c1 | -2.53% (inactive)
COc1cccc(C(=O)Nc2ccc3c(c2)C(=O)N(C)[C@@H]2CC[C@H](CC(=O)N[C@@H](C)c4ccccc4)O[C@@H]2CO3)c1 | -43.4% (inactive)
C[C@@H]1CN([C@H](C)CO)C(=O)CCCn2nncc2CO[C@@H]1CN(C)C(=O)c1cc(-c2ccccc2)on1 | 66% (active)

SMILES | inhibition
C[C@@H](NC(=O)C[C@@H]1CC[C@H]2[C@@H](COc3ccc(NC(=O)C4CCOCC4)cc3C(=O)N2C)O1)c1ccccc1 | -5.56% (inactive)
CCS(=O)(=O)N1CC(=O)N2[C@H](CO)[C@@H](c3ccc(C4=CCCCC4)cc3)[C@@H]2C1 | 0.977% (inactive)
CCCC(=O)Nc1ccc2c(c1)C(=O)N(C)C[C@H](OC)[C@@H](C)CN(Cc1ccc(F)cc1)[C@H](C)CO2 | -14.1% (inactive)
CO[C@H]1CC[C@H]2CCOc3c(C#N)cccc3C(=O)N(C)C[C@@H](OC)[C@@H](C)C(=O)N(C)C[C@H]1O2 | -18.4% (inactive)
Cc1noc(C)c1S(=O)(=O)N(C)C[C@H]1OCCCC[C@H](C)Oc2ccc(NC(=O)CCC(F)(F)F)cc2C(=O)N([C@@H](C)CO)C[C@@H]1C | 8.01% (inactive)
N#Cc1cccc(-c2ccc3c(c2)[C@@H]2[C@@H](CCN2S(=O)(=O)c2ccc(F)cc2)[C@@H](CO)N3)c1 | 22.5% (inactive)
COCC(=O)N1[C@H](CO)[C@@H](c2ccccc2)C12CN(C(=O)c1ccccc1)C2 | -0.941% (inactive)
COCC#Cc1ccc([C@H]2[C@@H](CO)N3CCCCN(Cc4cccnc4)C[C@H]23)cc1 | -7.41% (inactive)
Cc1noc(C)c1NC(=O)N(C)C[C@@H]1OCc2ccccc2-c2c(n(C)c3ccccc23)C(=O)N([C@H](C)CO)C[C@@H]1C | -14.8% (inactive)
CCNC(=O)c1cc2c(c(-c3cccc(-c4cncnc4)c3)n1)[C@H](CCO)N(C(C)=O)C2 | -8.43% (inactive)
CN1C(=O)c2cc(NC(=O)c3cccc(F)c3)ccc2OC[C@@H]2O[C@@H](CC(=O)NCc3ccccc3Cl)CC[C@@H]21 | 36% (inactive)
OC[C@@H]1[C@@H](c2ccc(-c3cccnc3)cc2)[C@H]2CN(Cc3ccccn3)CCCCN12 | -1.92% (inactive)
C[C@@H]1CC=CC[C@@H](c2cccc(Cl)c2)NC(=O)[C@@H](Cc2ccccc2)N(C)C(=O)c2ccccc2O1 (mixture of isomers) | 67.5% (active)
COc1ccc2c3c(n(C)c2c1)[C@@H](CO)N(C(=O)Nc1ccc(F)cc1)CC31CCN(C(=O)c2ccc3c(c2)OCO3)CC1 | 8.8% (inactive)
O=C1N[C@H](Cc2ccccc2)COCc2cnnn2CC[C@@H]1Cc1ccc(-c2ccccc2)cc1 | 10.4% (inactive)
CCCNC[C@@H]1[C@@H](c2ccc(C3=CCCCC3)cc2)[C@@H](CO)N1C(=O)C1CCC1 | -79.5% (inactive)
C[C@H]1CC=CC[C@H](c2ccc(F)cc2)NC(=O)[C@H](Cc2ccccc2)N(C)C(=O)c2ccccc2O1 (mixture of isomers) | -3.91% (inactive)
C[C@@H]1CN([C@@H](C)CO)C(=O)c2cccc(NC(=O)c3nc4ccccc4s3)c2O[C@H]1CN(C)C(=O)Nc1ccc2c(c1)OCO2 | 52.6% (active)
C[C@H]1CN([C@@H](C)CO)C(=O)c2ccccc2-c2ccccc2CO[C@H]1CN(C)S(=O)(=O)c1cn(C)cn1 | 10.4% (inactive)
C[C@@H]1CN([C@@H](C)CO)C(=O)c2ccccc2-c2ccccc2CO[C@@H]1CN(C)S(=O)(=O)c1cn(C)cn1 | 63% (active)
COc1cccc(S(=O)(=O)N[C@H]2CC[C@@H](CC(=O)NC3Cc4ccccc4C3)O[C@H]2CO)c1 | 0.76% (inactive)

SMILES | inhibition
COc1ccc(S(=O)(=O)Nc2ccc3c(c2)C(=O)N([C@H](C)CO)C[C@H](C)[C@H](CN(C)S(=O)(=O)c2ccc(Cl)cc2)OCCCC[C@@H](C)O3)cc1 | -2.26% (inactive)
Cc1ccc(S(=O)(=O)N2CC[C@H]3[C@H](CO)Nc4ccc(-c5cccc(C(=O)N(C)C)c5)cc4[C@H]32)cc1 | 56.9% (active)
C[C@H]1CN([C@@H](C)CO)C(=O)c2cccc(NC(=O)c3ccc(-c4nccs4)cc3)c2O[C@@H]1CN(C)C(=O)Nc1ccc(C(F)(F)F)cc1 | 72.5% (active)
COCC(=O)N1CC(=O)N2[C@H](CO)[C@@H](c3ccc(C#CC4CC4)cc3)[C@H]2C1 | 62.3% (active)
O=C(Nc1ccc2c(c1)[C@@H]1C[C@H](CC(=O)N3CCc4ccccc4C3)O[C@@H](CO)[C@@H]1O2)c1ccc2c(c1)OCO2 | -4.94% (inactive)
CC(C)(C)[S@@](=O)N1Cc2cc(C(=O)NCCN3CCCC3)nc(-c3cccc(-c4ccc(C#N)cc4)c3)c2[C@H]1CCO | -8.4% (inactive)
Cc1ccc(S(=O)(=O)N[C@@H]2C=C[C@@H](CC(=O)NCc3ccc(Cl)c(Cl)c3)O[C@H]2CO)cc1 | 31% (inactive)
C[C@H](CO)N1C[C@H](C)[C@H](CN(C)Cc2ccc(Oc3ccccc3)cc2)OCc2ccccc2-c2ccccc2C1=O | 59% (active)
C[C@@H]1CCCCO[C@H](CN(C)Cc2ccncc2)[C@H](C)CN([C@H](C)CO)C(=O)c2cc(NC(=O)Cc3ccccc3)ccc2O1 | 7.17% (inactive)
COc1ccc(S(=O)(=O)Nc2ccc3c(c2)C(=O)N([C@H](C)CO)C[C@H](C)[C@@H](CN(C)C(=O)Nc2c(C)noc2C)OCCCC[C@H](C)O3)cc1 | -7.64% (inactive)
COCC(=O)N1CC[C@@H]2[C@H]1c1cc(C#Cc3ccc(F)cc3)ccc1N[C@@H]2CO | 22.4% (inactive)
CO[C@@H]1CN(C)C(=O)c2cc(NC(=O)Nc3cccc(Cl)c3)ccc2OC[C@@H](C)N(C(=O)Nc2c(C)noc2C)C[C@H]1C | 19.6% (inactive)
O=C(C[C@H]1CC[C@@H](NC(=O)c2cccnc2)[C@@H](CO)O1)NCc1ccc(Cl)c(Cl)c1 | 26.4% (inactive)
CNC[C@@H]1OCCCC[C@H](C)Oc2ccc(NS(=O)(=O)c3ccc(F)cc3)cc2C(=O)N([C@@H](C)CO)C[C@H]1C | -4.63% (inactive)
CN1CCN(C(=O)C[C@H]2CC[C@@H]3[C@@H](COc4ccc(NC(=O)C5CCOCC5)cc4C(=O)N3C)O2)CC1 | 27.7% (inactive)
O=C(CN1CCOCC1)N1CC(=O)N2[C@H](C1)[C@@H](c1ccc(-c3cccc(F)c3)cc1)[C@@H]2CO | 10.6% (inactive)
O=C(NCC1CC1)[C@H]1[C@H](CO)[C@H]2Cn3c(ccc(-c4cccnc4)c3=O)[C@H]2N1Cc1cocn1 | -2.27% (inactive)
O=C1CCCCn2nncc2COC[C@H](Cc2ccccc2)N1 | -21.7% (inactive)
CN1C(=O)c2cc(NS(=O)(=O)c3ccccc3F)ccc2OC[C@H]2O[C@H](CC(=O)NC3Cc4ccccc4C3)CC[C@H]21 | -1.53% (inactive)
